Reference: PubChem BioAssay (EPA / NIEHS)
Active and inactive are the calls of the source. Rule for the calls: active = hit-call score of the fitted dose curve at least 0.9, where 1 is the maximum; inactive = score below 0.9.

These compounds were tested on Lipoprotein lipase (LPL), LPL (gene 4023) (assay: LTEA_HepaRG_LPL: Life Technologies and Expression Analysis (LTEA) Assay for Lipoprotein lipase (LPL) using HepaRG (AID 2283515)). Details: mRNA level, 48 h; actives raise or lower the signal.
Method in brief: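 Differentiated human HepaRG cells in serum-free induction medium were exposed in duplicate for 48 h to eight half-log concentrations (top 100 uM) in 0.5% DMSO. LPL mRNA was quantified by TaqMan qRT-PCR, normalized to ACTB, GAPDH and POLR2A.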

| SMILES | outcome | AC50 |
| --- | --- | --- |
| COCC(C)N(C(=O)CCl)c1c(C)csc1C (configuration not stated) | inactive | – |
| COC(=O)c1c(C(F)F)nc(C(F)(F)F)c(C2=NCCS2)c1CC(C)C | inactive | – |
| Cn1c(-c2ccccc2)cc(-c2ccccc2)[n+]1C | – | 11.4 µM (active) |
| COC(=O)NS(=O)(=O)c1ccc(N)cc1 | inactive | – |
| CC(C)Nc1nc(Cl)nc(NC(C)C)n1 | inactive | – |
| COC(=O)NC(=S)Nc1ccccc1NC(=S)NC(=O)OC | inactive | – |
| Clc1cccc(C(Cl)(Cl)Cl)n1 | inactive | – |
| COP(=S)(OC)Oc1ccc([N+](=O)[O-])c(C)c1 | inactive | – |
| CCOP(=S)(OCC)Oc1nc(Cl)n(C(C)C)n1 | – | 64.7 µM (active) |
| COc1cc(Cl)c(OC)cc1Cl | inactive | – |
| CCCCC(O)(Cn1cncn1)c1ccc(Cl)cc1Cl (configuration not stated) | – | 50 µM (active) |
| CNC(=O)N(C)c1nnc(C(C)(C)C)s1 | inactive | – |
| O=C(Nc1ccccc1-c1ccc(Cl)cc1)c1cccnc1Cl | inactive | – |
| CCNC(=O)NC(=O)C(C#N)=NOC | inactive | – |
| CCN(CC)C(=O)C(C)Oc1cccc2ccccc12 (configuration not stated) | inactive | – |
| CC1(C)CON(Cc2ccccc2Cl)C1=O | inactive | – |
| CCOc1nc(C(Cl)(Cl)Cl)ns1 | – | 1.06 µM (active) |
| CN=C=S | inactive | – |
| C=C(C)CN(CC)c1c([N+](=O)[O-])cc(C(F)(F)F)cc1[N+](=O)[O-] | inactive | – |
| Nc1c(Cl)c(Cl)nc(C(=O)O)c1Cl | inactive | – |
| CC1(C)C(C=C(Cl)Cl)C1C(=O)OC(C#N)c1cccc(Oc2ccccc2)c1 (configuration not stated) | inactive | – |
| Cc1cnc(C2=NC(C)(C(C)C)C(=O)N2)c(C(=O)O)c1 (configuration not stated) | inactive | – |
